This is a sample that favours compounds with a hit; in the whole collection about 4% have one here.
KKLEB cytotox = reduces viability of KKLEB cystic fibrosis airway cells. KKLEB CF airway cells viability, ATPlite luminescence, overnight; stronger effect = lower value; cells stimulated with P. aeruginosa culture filtrate. activity change (cytotoxicity), % at 5 µM. actives 0.36% (n = 360,000). AID 602141;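 active = corrected activity change at or below -50% at 5 µM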
TROY NFkB inh = TROY signaling inhibition; Q293 LMP1-TROYcd NF-kB luciferase reporter, 4 h; inhibition, % at 10 µM; actives 0.98% (n = 360,000); AID 1347056;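 active = compounds whose plate-normalised and pattern-corrected inhibition of the luciferase reporter signal at the single screening dose is 50% or more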
HIF-2a block = HIF-2a inhibition. inhibition, % at 18.8 µM. AID 624352. actives 0.72% (n = 360,000). 786-0 RCC cells HIF-2a reporter, luciferase luminescence, overnight;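 active = inhibition of the luminescence signal of 40% or more relative to plate controls, in a single-dose primary screen at 18.75 µM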
TWEAK Fn14 block = TWEAK-Fn14 signaling inhibition; actives 2% (n = 360,000); TWEAK-stimulated Fn14 reporter cells, luciferase luminescence, 8 h; inhibition, % at 10 µM; in the data active = inhibition above about 50%
CF NFkB block = blocks PAF-induced NF-kB reporter in cystic fibrosis cells. inhibition, % at 5 µM. actives 0.86% (n = 360,000). AID 588850. KKLEB NF-kB-GFP reporter, GFP fluorescence overnight;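 active = at least 50% inhibition at 5 µM, scaled per plate between neutral and stimulator controls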;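 also: PAF is a Pseudomonas aeruginosa culture filtrate used as stimulus; plate controls were PAF-stimulated DMSO wells for no effect and unstimulated DMSO wells for full effect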
Peg3 promoter = Peg3 promoter activity inhibition; HeLa PEG-Prom luciferase reporter, luminescence, overnight; inhibition, % at 20 µM; actives 1.7% (n = 360,000); AID 588405;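 active = inhibition of at least 50% at 20 µM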
Active calls of the source: *.

COc1ccc(Oc2ccc(/C=C/C(=O)c3cccc(OC)c3)cc2[N+](=O)[O-])cc1 was read as KKLEB cytotox 1, TROY NFkB inh -1, HIF-2a block 34, TWEAK Fn14 block 60*, CF NFkB block -28 and Peg3 promoter 114*.
COc1cccc(Cn2c(-c3cccs3)noc2=O)c1 was read as KKLEB cytotox -4, TROY NFkB inh -11, HIF-2a block 3, TWEAK Fn14 block -15, CF NFkB block 11 and Peg3 promoter 5.
Cc1cccnc1CCNC(=O)c1ccc(OC2CCN(Cc3ccccn3)CC2)cc1 was read as KKLEB cytotox -1, TROY NFkB inh 50, HIF-2a block 19, TWEAK Fn14 block 55*, CF NFkB block -36 and Peg3 promoter 72*.
CCN1CCN(S(=O)(=O)c2ccc(Oc3ccccc3OC)cc2)CC1 was read as KKLEB cytotox 7, TROY NFkB inh -27, HIF-2a block -4, TWEAK Fn14 block 12, CF NFkB block -7 and Peg3 promoter 6.
O=C(O[C@@H]1OC2COC(=O)c3cc(O)c(O)c(O)c3-c3c(cc(O)c(O)c3O)C(=O)O[C@@H]([C@H]1O)[C@@H]2O)c1cc(O)c(O)c(O)c1 was read as KKLEB cytotox -27, TROY NFkB inh -20, HIF-2a block 8, TWEAK Fn14 block 75*, CF NFkB block 8 and Peg3 promoter 14.
`Cc1ccc(-c2nc(NCCCN(C)C)c3ccccc3n2)cc1` gave KKLEB cytotox -9, TROY NFkB inh -34, HIF-2a block -41, TWEAK Fn14 block -18, CF NFkB block 2 and Peg3 promoter -47.
For Cc1ccsc1C(=O)NNC(=O)C1C2C=CC(C2)C1C(=O)O (configuration not stated) the results were KKLEB cytotox 0, TROY NFkB inh 19, HIF-2a block -7, TWEAK Fn14 block -6, CF NFkB block 2 and Peg3 promoter -5.
For Cc1nc2nc(C)c(CCC(=O)NC(C)c3ccc4c(c3)OCCO4)c(C)n2n1 (configuration not stated) the results were KKLEB cytotox 5, TROY NFkB inh 4, HIF-2a block -12, TWEAK Fn14 block 2, CF NFkB block -7 and Peg3 promoter -11.
For CC(C)NC(=O)C1CCN(C(=O)N(C)C)CC1 the results were KKLEB cytotox 0, TROY NFkB inh 6, HIF-2a block -18, TWEAK Fn14 block 51*, CF NFkB block -5 and Peg3 promoter -4.
Screening C=C1CCC2C(C)(C)[C@H](O)CC[C@@]2(C)[C@@H]1COc1cc(=O)oc2ccccc12 (some centres not stated) returned KKLEB cytotox -8, TROY NFkB inh 31, HIF-2a block 7, TWEAK Fn14 block 0, CF NFkB block 29 and Peg3 promoter 44.
Cc1ccc(-c2nn(-c3ccccc3)cc2CNCc2ccccc2)cc1 was read as KKLEB cytotox -16, TROY NFkB inh -12, HIF-2a block -16, TWEAK Fn14 block -30, CF NFkB block 11 and Peg3 promoter 53*.
For COc1cc([N+](=O)[O-])ccc1-c1ccc(/C=C2\C(=O)ON=C2c2ccccc2)o1 the results were KKLEB cytotox -25, TROY NFkB inh -2, HIF-2a block 9, TWEAK Fn14 block 68*, CF NFkB block 87* and Peg3 promoter 103*.
COc1ccc(O)c(/C=N/Nc2nc(Nc3ccccc3)nc(-n3nc(C)cc3C)n2)c1 was read as KKLEB cytotox 6, TROY NFkB inh -28, HIF-2a block -156, TWEAK Fn14 block 60*, CF NFkB block 74* and Peg3 promoter 22.
Screening Cc1cc(C)cc(Nc2ncc3c(n2)CCCC3=O)c1 returned KKLEB cytotox 6, TROY NFkB inh 16, HIF-2a block -43, TWEAK Fn14 block 71*, CF NFkB block -11 and Peg3 promoter -49.
Screening O=C(CNC(=O)c1ccccc1F)NC1CC1 returned KKLEB cytotox -17, TROY NFkB inh 6, HIF-2a block -9, TWEAK Fn14 block -9, CF NFkB block 12 and Peg3 promoter -22.
Screening Cn1cccc1C(=O)NCCc1ccccc1 returned KKLEB cytotox -5, TROY NFkB inh -10, HIF-2a block -89, TWEAK Fn14 block 56*, CF NFkB block -2 and Peg3 promoter -170.

Screens as filed in PubChem BioAssay.
